Experimental data from PubChem BioAssay (NCI).
This is part of a sample that, as a whole, favours compounds with a hit. Of some 83,000 tested, about 20% had one in any assay.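 How to read the values: 0–100, growth inhibition (40 = 60% inhibited); 0, no net growth; -100 to 0, cell death (-40 = 40% of starting cells died; -100 = all dead).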 Unmarked numbers belong to inactive results. Activity calls are given as the source filed them. The calls were made as follows: active = growth percent below 10; inactive = the rest.

Assays:
Assay in all cases: NCI-60 one-dose screen, 48 h (100 = growth as untreated, 0 = no growth, -100 = all killed)
Conditions in all cases: 10 µM unless noted
[1] = tested on: NCI-H23 lung
[2] = tested on: NCI-H226 lung
[3] = tested on: NCI-H322M lung
[4] = tested on: HOP-62 NSCLC
[5] = tested on: NCI-H460 lung
[6] = tested on: HOP-92 NSCLC
[7] = tested on: NCI-H522 lung
[8] = tested on: A549/ATCC NSCLC
[9] = tested on: 786-0 renal
[10] = tested on: COLO 205 colon
[11] = tested on: DU-145 prostate
[12] = tested on: K-562 leukemia
[13] = tested on: MALME-3M melanoma
[14] = tested on: MDA-MB-231 breast
[15] = tested on: SF-268 CNS
[16] = tested on: SF-295 CNS
[17] = tested on: SF-539 CNS
[18] = tested on: UACC-257 melanoma
[19] = tested on: M14 melanoma

`CCCCc1ccc(Nc2nnc(SCC(=O)NC(=O)NCC)s2)cc1` was tested, and the growth [1] was 97.3%, the growth [2] was 95.7% and the growth [3] was 81.5%. The growth [4] was 96%, the growth [5] was 102% and the growth [6] was 61.4%. It also gave a growth [7] of 87.7%, a growth [8] of 109% and a growth [9] of 95.9%. The growth [10] was 202%, the growth [11] was 104% and the growth [12] was 91.6%. For the same molecule, the growth [13] was 97.2%, the growth [14] was 88.1% and the growth [15] was 92.4%. The growth [16] was 110%, the growth [17] was 96.4% and the growth [18] was 113%. It also gave a growth [19] of 107%.
With `COC(=O)Nc1nc2ccc(C(=O)c3cccc(I)c3)cc2[nH]1` the growth [1] was 22.1%, the growth [2] was 51.4% and the growth [3] was 39.4%. The growth [4] was 37%, the growth [5] was 4.52% (active) and the growth [6] was 51.5%. The growth [7] was -29.2% (active), the growth [8] was 15.3% and the growth [9] was 27.2%. For the same molecule, the growth [10] was -29.7% (active), the growth [11] was 5.95% (active) and the growth [12] was 6.18% (active). The growth [13] was 31.3%, the growth [14] was -3.99% (active) and the growth [15] was 22.4%. For the same molecule, the growth [16] was 12%, the growth [17] was -25.8% (active) and the growth [18] was 61.4%. For the same molecule, the growth [19] was 1.39% (active).
Work on `CC(C)CN(C(=O)c1ccc(Cl)cc1)c1c(N)n(CC(C)C)c(=O)[nH]c1=O` yielded a growth [1] of 95.8%, a growth [2] of 98.7% and a growth [3] of 103%. The growth [4] was 90.6%, the growth [5] was 88.4% and the growth [6] was 80.6%. The growth [7] was 98.8%, the growth [8] was 98.8% and the growth [9] was 91.4%. The growth [10] was 122%, the growth [11] was 112% and the growth [12] was 103%. For the same molecule, the growth [13] was 102%, the growth [14] was 96.1% and the growth [15] was 92.3%. It also gave a growth [16] of 84.7%, a growth [17] of 43.7% and a growth [18] of 103%. The growth [19] was 109%.
With `CC[C@H](C)[C@@H]1NC(=O)[C@H](Cc2ccc(O)cc2)N(C)C(=O)[C@H](Cc2ccccc2)NC(=O)CN(C)C(=O)[C@@H]2CCCN2C(=O)[C@@H](Cc2ccccc2)N(C)C(=O)[C@H](CC(C)C)NC1=O` the growth [1] was -15.1% (active), the growth [2] was -8.47% (active) and the growth [3] was -20.2% (active). The growth [4] was 0.573% (active), the growth [5] was -26.5% (active) and the growth [6] was -3.08% (active). For the same molecule, the growth [7] was 0.571% (active), the growth [8] was 2.11% (active) and the growth [9] was 10.6%. The growth [10] was -25.1% (active), the growth [11] was 0.387% (active) and the growth [12] was 6.28% (active). The growth [13] was -25.5% (active), the growth [14] was -12.6% (active) and the growth [15] was -5.16% (active). For the same molecule, the growth [16] was -23.5% (active), the growth [17] was -24.8% (active) and the growth [18] was -0.97% (active). For the same molecule, the growth [19] was -69.4% (active).
For `O=C1Nc2ccccc2/C1=C\c1cccc(/C=C2/C(=O)Nc3ccccc32)n1`, the growth [1] was -15.9% (active), the growth [2] was 2.74% (active) and the growth [3] was -70.8% (active). The growth [4] was -61.3% (active), the growth [5] was -60.9% (active) and the growth [6] was -31.7% (active). For the same molecule, the growth [7] was 10%, the growth [8] was 6.25% (active) and the growth [9] was -84.4% (active). The growth [10] was -85.7% (active), the growth [11] was -90.2% (active) and the growth [12] was -24.1% (active). For the same molecule, the growth [13] was -40.3% (active), the growth [14] was -52.3% (active) and the growth [15] was -67.1% (active). The growth [16] was -81% (active), the growth [17] was -73.4% (active) and the growth [18] was -65.8% (active). For the same molecule, the growth [19] was -69.2% (active).
With `O=C(O)CCCCCCCCCCCCCCC(=O)O` the growth [1] was 103%, the growth [2] was 85.3% and the growth [3] was 100%. It also gave a growth [4] of 99.1%, a growth [5] of 110% and a growth [6] of 85.1%. For the same molecule, the growth [7] was 89.6%, the growth [8] was 90.5% and the growth [9] was 102%. For the same molecule, the growth [10] was 108%, the growth [11] was 106% and the growth [12] was 109%. The growth [13] was 101%, the growth [14] was 98.2% and the growth [15] was 98.9%. It also gave a growth [16] of 101%, a growth [17] of 105% and a growth [18] of 95.6%. The growth [19] was 107%.
With `O=C1c2cccnc2C(=O)c2nc3cc(N4CCN(C5CC5)CC4)ccc3nc21` the growth [1] was -56.5% (active), the growth [2] was -49.1% (active) and the growth [3] was -96.7% (active). For the same molecule, the growth [4] was -56.6% (active), the growth [5] was -54.1% (active) and the growth [6] was 62.5%. For the same molecule, the growth [7] was -50.5% (active), the growth [8] was -53.3% (active) and the growth [9] was 28.1%. The growth [10] was -68.3% (active), the growth [11] was -75.9% (active) and the growth [12] was 0.866% (active). For the same molecule, the growth [13] was -100% (active), the growth [14] was 15.1% and the growth [15] was 12.5%. For the same molecule, the growth [16] was -88.9% (active), the growth [17] was -99.4% (active) and the growth [18] was -84.5% (active). The growth [19] was -91.2% (active).
`CC(C)[N+](C)(CCOC(COc1ccccc1)COc1ccccc1)C(C)C` gave a growth [1] of 84.1%, a growth [2] of 91.2% and a growth [3] of 101%. It also gave a growth [4] of 98.6%, a growth [5] of 106% and a growth [6] of 72.2%. It also gave a growth [7] of 68%, a growth [8] of 92.5% and a growth [9] of 102%. It also gave a growth [10] of 67.9%, a growth [11] of 106% and a growth [12] of 53%. The growth [13] was 105%, the growth [14] was 98% and the growth [15] was 94.5%. The growth [16] was 98.9%, the growth [17] was 100% and the growth [18] was 78.7%. The growth [19] was 100%.
